This is a sample that favours compounds with a hit; in the whole collection about 21% have one here.
NS1 function inh: influenza NS1 inhibition; Potency, µM (titrated, usually from 46.1 µM), without a hit: at the highest dose activity, positive = more growth; 270,000 tested, 0.4% active; calls by dose curve; also: potency is read from the fitted curve at half-maximal effect; actives are rising curves; nearly all actives have a fitted effect of over 50% in size
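OD600 was taken as the measure of yeast growth restored by compound in an NS1-expressing S. cerevisiae strain. Cells had been washed out of glucose medium and diluted 1:100 into galactose -URA medium, pH 6.0.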
Cycloheximide cs: counter-screen for Shiga toxin inhibitors: cycloheximide protein synthesis inhibition; cell reporter, cycloheximide protein synthesis inhibition counterscreen; max response, %; 300,000 tested, 12% active; in the data active = max response mostly above about 13%, no sharp cut-off; inactive = mostly below about 14%; also: read at 38.3 µM for the half of the compounds with a filed dose; 0% is about no effect
Shiga toxin inh: Shiga toxin inhibition. 290,000 tested, 9.2% active. Vero cells, Shiga toxin protein synthesis inhibition reporter. inhibition, % at 38.7 µM; in the data active = inhibition mostly above about 28%, no sharp cut-off; inactive = mostly below about 43%; also: 0% is about no effect
Pf growth 96h: P. falciparum growth inhibition at 96 hour, primary screen for plastid delayed-death inhibitors; P. falciparum luciferase reporter growth, 96 h; AID 504834; Potency, µM (series often up to 28.7 µM), for the others: at the highest dose activity change, negative = inhibition, hits mostly inhibitors; 320,000 tested, 6.9% active; also: potency is read from the fitted curve at half-maximal effect; % is scaled to controls: 0 for no effect and ±100 for the full control effect
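Readout is luminescence from an integrated firefly luciferase in P. falciparum. Red cells, 2% hematocrit and 0.05% parasitemia final, were cultured with compound through two parasite generations (96 hours) at 37 C, 5% CO2.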
Pf growth 48h: inhibits P. falciparum growth in the first generation, 48 h. P. falciparum luciferase growth in erythrocytes, 48 h. 310,000 tested, 5.9% active. Potency, µM (highest dose often 28.7 µM), inactives show top-dose activity change, negative = inhibition, actives largely listed as inhibitors; also: potency is read from the fitted curve at half-maximal effect; % is scaled to controls: 0 for no effect and ±100 for the full control effect
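Growth was read as firefly luciferase luminescence after a 48 h, 37 C, 5% CO2 exposure of compounds to reporter-bearing P. falciparum cultures (0.1% parasitemia, 2% hematocrit final) in Albumax-supplemented RPMI 1640.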
* hit, by the source's call; i = inactive; u = inconclusive; x = no result given; + = active, no number; [ ] = another dose, or the depositor's remark. Unless noted, calls follow the shape of the dose curve; as a rule, active = well fitted inhibition curve with a large enough effect; inconclusive = small, poorly fitted or top-dose-only effect, or another doubt; inactive = no such curve, though single readings can be large or run the other way.

SMILES	NS1 function inh	Cycloheximide cs	Shiga toxin inh	Pf growth 96h	Pf growth 48h
Cc1ccccc1OCCCn1c(CO)nc2ccccc21	x	18*	71*	u	0%
CCCC(=O)c1cc(F)c(N2CCOCC2)cc1C	-10%	13	16	1.3µM*	18%
Cc1cc(C)n(CC(O)COc2cccc(OCC(O)Cn3nc(C)cc3C)c2)n1 (stereo unspecified)	5%	6	-11	0%	-28%
O=C(NCc1nnc(SCc2ccc(F)cc2)n1-c1ccccc1)C12CC3CC(CC(C3)C1)C2	-3%	-9	-7	u	9.3µM*
COC(=O)C(O)(c1ccc(NC(=O)NC2CCCCC2)cc1)C(F)(F)F (stereo unspecified)	5%	35*	39*	30%	121%
O=c1[nH]c(C2CCCN(S(=O)(=O)c3ccccc3Cl)C2)nc2c1nnn2Cc1ccc2c(c1)OCCO2 (stereo unspecified)	9%	-2	-11	13µM*	u
Cc1ccc2c(c1)nnn2C1CCN(S(=O)(=O)c2cccc(S(=O)(=O)N(C)C)c2)CC1	8%	8	-22	u	10µM*
CNC(=S)N(CCc1c(C)[nH]c2ccc(Cl)cc12)Cc1cccnc1	-5%	6	27	u	u
CCOC(=O)c1sc(C)c2c1NC(C)(c1cccs1)NC2=O (stereo unspecified)	u	1	12	x	u
CCC(=O)N1CCc2cc(S(=O)(=O)CCC(=O)NC3CCCCC3)ccc21	5%	-3	16	2.6µM*	-7%
O=C1[C@H]2CCCC[C@H]2C(=O)N1CCCCN1CCN(c2nsc3ccccc23)CC1	x	x	x	12µM*	u
COc1ccccc1NC(=O)CN1CCN(CC(=O)Nc2ccc(C)c(F)c2)CC1	-12%	-1	-9	u	u
OCCN1CCN(c2ncnc3scc(-c4ccc(F)cc4)c23)CC1	10%	-1	-5	-28%	-10%
COC(=O)Cn1ccc2cc(S(=O)(=O)N3CCCCC3)ccc21	3%	-1	13	5.9µM*	17%
O=C(Cc1ccc(Br)cc1)OCC(=O)N1CCc2ccccc2C1	-12%	-3	-8	399%	14%
CCC(=O)c1ccc(N2CCCCCC2)c(F)c1	-67%	35*	54*	-20%	59%
COC(=O)C1C(=O)/C(=C/N(C)C)C(=O)CC1(C)C (stereo unspecified)	x	-3	4	15%	1%
O=C(NNC(=O)c1cc2ccccc2o1)c1ccc(F)cc1	x	x	x	73%	54%
COc1ccc(CNC(=O)C(C)OC(=O)Cn2cnc3c2c(=O)n(C)c(=O)n3C)cc1 (stereo unspecified)	x	x	x	56%	24%
Cc1ccc(NC(=O)CN(Cc2ccco2)Cc2ccccc2O)cc1C	-19%	26*	59*	u	u
O=C(Nc1ncccn1)C12CC3CC(CC(C3)C1)C2	0%	-2	3	-4%	-3%
Cn1c(=O)cc(OCC(=O)NCCCN2CCN(c3ccccc3F)CC2)c2ccccc21	-3%	-5	-14	u	x
Cc1cccc2nc(COc3ccc4ccccc4c3Br)cn12	-38%	46*	48*	193%	330%
CCc1ccc(CCC(=O)Nc2ccc(Cl)cc2)o1	-33%	18*	24	129%	20%
CC/C(=N\NC(=O)c1cc(C)nc2ccccc12)c1ccc(C)s1	11%	-2	-5	0%	-4%
SMILES	NS1 function inh	Cycloheximide cs	Shiga toxin inh	Pf growth 96h	Pf growth 48h
O=C(O)C1CCCN1S(=O)(=O)c1ccc2[nH]c(=O)c(=O)[nH]c2c1 (stereo unspecified)	-6%	-2	3	x	7%
COC(=O)c1cc(S(=O)(=O)NCc2ccccc2Cl)c[nH]1	6%	-2	-5	2.6µM*	32%
CC(c1ccccc1)c1nnc(NC(=O)Nc2ccccc2)s1 (stereo unspecified)	-6%	2	0	u	7%
COc1cccc(CN(C)C(=O)c2cc(-c3ccc(F)cc3)nc3ccccc23)c1	10%	-4	-14	13µM*	u
CCC(=O)N1CCCc2cc(S(=O)(=O)CCC(=O)Nc3ccccc3C)ccc21	4%	-1	3	5.9µM*	-25%
COCCNC(=S)NN=C1CCCCC1	x	11	-15	7%[5.75 µM]	-2%
O=C(O)/C=C/C(=O)Nc1ccc2c(c1)C(=O)c1ccccc1C2=O	-7%	62*	135*	12%	29%
O=C(N/N=C/c1cccc(O)c1)c1ccc(-n2cnnn2)cc1	x	x	x	-26%	-4%
COc1ccc(N2CCN(C(c3nnnn3C3CCCC3)C(C)C)CC2)cc1 (stereo unspecified)	0%	-3	-16	40%	-11%
Cc1ccc2oc(=O)c(/C=C(\O)c3cccs3)nc2c1	-1%	72*	77*	u	3%
COc1ccc(S(=O)(=O)N(Cc2ccccc2)Cc2nc(-c3ccccc3)no2)cc1	-1%	1	-2	x	13µM*
O=C1/C(=C\c2ccncc2)CCc2ccccc21	x	x	x	66%	-25%
Nc1nn(-c2cccc(F)n2)cc1-c1ccccc1	0%	40*	107*	i	i
Cc1ccc(C(=O)Nc2nc3ccccc3[nH]2)cc1	-17%	1	-7	-39%	-98%
COc1ccccc1NC(=O)C(=O)NCC1COc2ccccc2O1 (stereo unspecified)	-10%	23*	14	7%	14%
O=C(O)c1ccccc1CSc1nc2ccccc2n1Cc1ccccc1C(=O)O	x	2	23	-9%	24%
Cc1cc(NC(=O)c2noc3c2CCc2ccccc2-3)no1	-4%	-2	7	-12%	37%
CC1CCN(C(=S)NC(=O)c2ccco2)CC1	5%	33*	50	-1%	17%
CCn1c(SCC(=O)c2ccc(F)cc2)nnc1-c1ccoc1C	u	30*	40	23%	21%
Cc1ccc(CN2CC[C@H]3C=CCc4cccc(c43)C2)cc1	x	x	x	u	5.2µM*
COCCCn1c(Cc2csc(Nc3ccc(F)cc3)n2)nnc1SCC(N)=O	-5%	-3	-8	-22%	x
CCN(CC)S(=O)(=O)c1cc(C)ccc1NC(=S)Nc1cccnc1	x	11	9	8%	-3%
CC(C)N1CCN(CCCc2ccccc2)CC1CCO (stereo unspecified)	0%	1	-2	13µM*	-8%
O=C(C1CC(=O)N(c2ccccc2)C1)N1CCCCCC1 (stereo unspecified)	3%	2	-1	u	31%
COCCNC(=O)COC(=O)/C=C/c1c(C)nn(Cc2ccc(Cl)cc2Cl)c1Cl	9%	13	-10	-18%	-5%
CC(C)n1ncc2c(C(=O)NCCc3ccc(F)cc3)cc(C3CC3)nc21	x	x	x	u	9.3µM*
Cc1ccc(-c2onc3ccc(Br)cc23)cc1	1%	11	-4	20%	2%

High-throughput results: PubChem, National Center for Advancing Translational Sciences (NCATS)
